Eya2 inh: Eya2 (human) phosphatase inhibition; O00167; recombinant Eya2, OMFP fluorescence dephosphorylation (OMFP is methylfluorescein phosphate); Potency, µM (top dose mostly 76.9 µM), for inactives: at the top dose activity, negative = inhibition, hits mostly inhibitors; 330,000 compounds, 0.006% hits
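Eya2 protein (added as 0.2 uM solution) was preincubated with compound for 10 min at ambient temperature in 50 mM HEPES pH 7.5, 50 mM NaCl, 5 uM MgCl2, 0.05% BSA, 1 mM DTT. OMFP (added at 50 uM) then reacted 10 min; fluorescence read at 485/525 nm.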
TrxR1 substrate: substrates of rat thioredoxin reductase 1 | O89049 | purified TrxR1 substrate turnover, NADPH consumption readout | Potency, µM (doses to about 114 µM), inactives show at the highest dose activity change, negative = substrate turnover | 390,000 compounds, 0.01% hits | AID 588456; also: nearly all actives have a fitted effect of over 50% in size
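Rat TrxR1, dispensed at 90 nM, was prereduced with 400 uM NADPH (final) for 5 min at ~22 deg C, then incubated with compound 15 min before 400 uM selenite. A first-read NADPH fluorescence drop versus no-compound background flagged substrates.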
RGS4 inhibitor: inhibitors of human regulator of G protein signaling 4; 390,000 compounds, 0.039% hits; Potency, µM (top dose mostly 114 µM), inactives show top-dose activity change, negative = inhibition, actives largely listed as inhibitors; P49798; Transcreener GDP fluorescence polarization, RGS4-accelerated GTP hydrolysis; also: nearly all actives have a fitted effect of over 75% in size
Target sequence (P49798 whole entry, looked up): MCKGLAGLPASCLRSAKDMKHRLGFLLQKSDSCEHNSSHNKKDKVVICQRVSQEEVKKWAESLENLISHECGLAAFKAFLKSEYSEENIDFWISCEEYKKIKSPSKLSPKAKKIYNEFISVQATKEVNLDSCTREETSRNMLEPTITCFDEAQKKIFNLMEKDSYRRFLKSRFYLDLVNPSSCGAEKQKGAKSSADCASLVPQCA
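MLSMR compounds (23 nl, pin-transferred) preincubated 10 min at room temperature with a 500nM (2x) first reagent, then RGS4 at 900nM (2x) plus Transcreener GDP mix added; fluorescence polarization (620/688 nm) read before and after 90 min at 30 °C.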
rTrxR1 inhibitor: rat TrxR1 inhibition; recombinant rTrxR1, NADPH fluorescence consumption, selenite substrate; Potency, µM (doses to about 114 µM), inactives show at the highest dose activity change, negative = inhibition, usual class: inhibitors; 390,000 compounds, 1% hits; AID 588453; also: nearly all actives have a fitted effect of over 65% in size
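Rat TrxR1 (90 nM in the dispensed reagent) was pre-reduced with 400 uM NADPH for 5 min at room temperature, then incubated with compound for 15 min. After 400 uM selenite was added, NADPH fluorescence (Ex 340/Em 450 nm) was followed for 8 min.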
GALK inh: inhibitors of human galactokinase | P51570 | Purified GALK, Kinase-Glo residual ATP luminescence | Potency, µM (doses to about 57.5 µM), for inactives: at the highest dose activity change, negative = inhibition, hits mostly inhibitors | 270,000 compounds, 0.007% hits
Target sequence (P51570 whole entry, looked up): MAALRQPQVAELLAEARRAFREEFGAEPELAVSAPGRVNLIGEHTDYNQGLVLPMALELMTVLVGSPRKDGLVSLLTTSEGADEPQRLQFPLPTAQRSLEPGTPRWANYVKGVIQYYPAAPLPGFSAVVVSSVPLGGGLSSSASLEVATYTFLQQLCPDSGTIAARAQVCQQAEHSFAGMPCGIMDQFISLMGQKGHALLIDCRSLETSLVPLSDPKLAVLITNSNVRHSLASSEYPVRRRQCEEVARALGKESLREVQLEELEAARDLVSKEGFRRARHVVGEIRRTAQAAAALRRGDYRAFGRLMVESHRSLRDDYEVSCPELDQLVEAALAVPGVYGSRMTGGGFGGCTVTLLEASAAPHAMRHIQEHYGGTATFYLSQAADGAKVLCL
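Compounds were pin-transferred into ATP buffer (35 uM final), then GALK plus galactose (5 nM, 100 uM final) was added. After 1 h at room temperature, Kinase-Glo Plus was added and luminescence read after 10 min.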
USP2a block: blocks human ubiquitin-specific protease USP2a; AID 463254; USP2 core, Ub-CHOP2 coupled fluorogenic reporter, 485/531; 330,000 compounds, 0.01% hits; O75604; Potency, µM (doses to about 38.3 µM), inactives show at the highest dose activity change, negative = inhibition, actives largely listed as inhibitors;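 also: plate controls were DMSO wells for no effect and full inhibition by NEM control for full effect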
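Deubiquitinase activity read as fluorescence (485/531 nm) after Ub-CHOP2 cleavage activates the enterokinase reporter on its substrate; USP2 core 10nM, Ub-CHOP2 and substrate 25nM each, 30min compound preincubation then 60min RT; data normalized to NEM, curves fitted.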
* hit, by the source's call; i = inactive; ? = inconclusive; / = no result given; ! = not confirmed by another sample; [ ] = remark or other dose. Hits are enriched below; roughly 1% of the tested compounds scored in any of these assays. Calls follow the shape of the dose curve; as a rule, active = well fitted curve in the direction sought with a large enough effect; inconclusive = small, poorly fitted or top-dose-only effect, or another doubt; inactive = no such curve, though single readings can be large; an effect the other way counts as inactive or inconclusive. Unless noted, % is scaled to controls: 0 for no effect and ±100 for the full control effect; potency is read from the fitted curve at half-maximal effect.

SMILES	Eya2 inh	TrxR1 substrate	RGS4 inhibitor	rTrxR1 inhibitor	GALK inh	USP2a block
O=C(c1ccc(CS(=O)(=O)c2ccccc2)o1)N1CCC2(CC1)OCCO2	2%	4%[57.1 µM]	6%	28µM*	0%	-7%
O=C(N1CCCCCC1)N1CC1	/	9%[57.1 µM]	2%	4%[57.1 µM]	/	/
CCOc1cc(C=C2C(=O)NC(=S)NC2=O)ccc1O	/	-1%[2.29 µM]	?	-78%[57.1 µM]	/	/
CCN(CC)c1ncnc2c1ncn2[C@@H]1O[C@H](COP(=O)(O)OP(=O)(O)C(Br)(Br)P(=O)(O)O)[C@@H](O)[C@H]1O	1%	7%[57.1 µM]	-23%[56.9 µM]	16%[57.1 µM]	/	/
CC1=CC2/C=C(\C)CCC(O)C(O)/C=C/C(=O)C23C(=O)NC(CC(C)C)C3C1C (stereo unspecified)	-6%	12%[57.1 µM]	?	16µM*	-6%	5%
Cc1cccc(N2C(=O)NC(=O)/C(=C\c3cnc(-c4ccccc4)nc3)C2=O)c1	13%	-2%	?	10µM*	-2%	13%
O=C(O)CCn1cc(C=C2C(=O)NC(=S)NC2=O)c(-c2ccccc2)n1	3%	5%[57.1 µM]	?	?	0%	4%
COc1ccc(CN2C(=O)NC(=O)/C(=C\c3ccco3)C2=O)cc1	0%	-5%	?	?	4%	3%
COc1ccc(/C=C/C=C2C(=O)NC(=S)NC2=O)cc1	/	-6%	?	7.1µM*	/	/
CC(C)c1ccc(N2C(=O)NC(=O)/C(=C\c3cnc(-c4ccccc4)nc3)C2=O)cc1	19%	8%[57.1 µM]	4%[11.4 µM]	10µM*	2%	3%
O=C1NC(=O)N(Cc2ccco2)C(=O)/C1=C\c1cccn1CCOc1ccc(Cl)cc1	6%	2%	?	22µM*	-14%	-26%
CC(C)N1C(=O)/C(=C/C=C/c2ccco2)C(=O)N(Cc2ccco2)C1=O	9%	-15%	-23%[11.4 µM]	-66%	0%	?
Cn1cccc1-c1cccnc1	/	/	i	/	/	/
S=C(S)N1CCCC1	1%	3%[57.1 µM]	5.3µM*!	0%[57.1 µM]	/	2%
Cn1c(O)c(/C=C2\C=c3ccccc3=NC2=O)c(=O)n(C)c1=O	-11%	-5%	?	35µM*	-2%	-2%
O=C(c1ccco1)N1CCN(C(=O)c2ccc(COc3ccc(Cl)cc3Cl)o2)CC1	/	-3%[57.1 µM]	-37%	7.1µM*	/	/
C=C(C)[C@@H]1CC[C@]2(C(=O)O)CC[C@]3(C)[C@H](CCC4[C@@]5(C)CC[C@H](O)C(C)(C)[C@@H]5CC[C@]43C)[C@@H]12 (stereo partly specified)	/	/	i	/	/	/
Cc1cc(C)n(-c2ccc(NN=C(C#N)C#N)cc2)n1	-1%	-11%	-6%	?	-2%	0%
CCOC(=O)N1CCN(/[N+]([O-])=N/Oc2ccc([N+](=O)[O-])cc2[N+](=O)[O-])C(C)C1 (stereo unspecified)	/	-1%	?	-12%	/	/
O=[N+]([O-])c1ccc2nc(N3CCNCC3)ccc2c1	-1%	5%[57.1 µM]	24%[56.9 µM]	79µM*!	/	/
COc1ccc(NC(=O)CSc2oc(-c3cccs3)nc2S(=O)(=O)c2ccccc2)c(OC)c1	/	-5%	-43%	?	/	/
COc1ccc(NC(=O)CCn2cnc3onc(-c4ccc(F)cc4)c3c2=O)cc1OC	/	-10%	19%	?	/	/
Cc1ccc2c(c1)cc(C(=O)Nc1ccccc1C)n2C	/	30%	9%	25%	/	/
Cc1cc(/C=C/c2cccc3sc(C)[n+](CCCCI)c23)ccc1N(CCCl)CCCl	/	-9%	/	16µM*	/	/
Cc1ccnc(-n2c(C)cc(C=C3C(=O)N(C)C(=S)N(C)C3=O)c2C)c1	5%	-8%	-12%	18µM*	2%	0%
SMILES	Eya2 inh	TrxR1 substrate	RGS4 inhibitor	rTrxR1 inhibitor	GALK inh	USP2a block
O=[N+]([O-])c1ccccc1CCl	14%	9%	12%	45µM*	/	0%
Cc1ccc(Cl)cc1N1CCN(C(=O)c2cn(CC(C)C)c(=O)c3c2c2ccccc2n3C)CC1	/	31%	27%	38%	/	/
CN1[C@@H]2CC[C@H]1CC(OC(c1ccc(F)cc1)c1ccc(F)cc1)C2 (stereo partly specified)	/	/	410%[56.9 µM]	/	/	/
CCc1ccc(N2C(=O)NC(=O)/C(=C/c3cccn3CCOc3ccc(C)cc3)C2=O)cc1	-2%	-5%	-54%	-20%	-7%	-1%
C=CCOc1ccc(CC2C(=O)N(C)C(=O)N(C)C2=O)cc1	-22%	-3%	-19%[11.4 µM]	3%[57.1 µM]	2%	-1%
O=C(O)COc1ccc(Cl)cc1Cl	/	1%	1%[11.4 µM]	9%	/	/
Oc1cc2c(cc1O)[C@H]1c3ccccc3CN[C@H]1CC2	/	/	240%[56.9 µM]	/	/	/
CC(=O)NCC(N)C(=O)c1ccc(C)cc1 (stereo unspecified)	/	3%	/	11%	/	/
NC(=O)CI	-1%	3%[57.1 µM]	19µM*	1%[57.1 µM]	/	/
Cn1c(O)c(/C=C2\C=Nc3ccccc32)c(=O)n(C)c1=O	4%	0%	-1%	-8%	-7%	0%
O=C1NC(=S)NC(=O)C1C/C=C/c1ccccc1	9%	-6%	?	50µM*	-3%	3%
COc1c(C=C2C(=O)NC(=O)NC2=O)c(CCN(C)C(=O)c2ccccc2)cc2c1OCO2	-21%	-1%	-53%	18µM*	/	0%
Cc1ccc(N2C(=O)NC(=O)/C(=C/c3cnc(-c4ccccc4)nc3)C2=O)cc1C	12%	2%	?	6.3µM*	/	5%
NC(=O)C1=CN(C2OC(COP(=O)(O)OP(=O)(O)OC[C@H]3O[C@@H](n4cnc5c(N)ncnc54)[C@H](OP(=O)(O)O)[C@@H]3O)C(O)C2O)C=CC1 (stereo partly specified)	-1%	12%[57.1 µM]	13µM*	22%[57.1 µM]	/	/
c1cc2cc(c1)C[n+]1ccc(c3ccccc31)NCc1ccc(cc1)CNc1cc[n+](c3ccccc13)C2	/	/	i	/	/	/
C=CCN1CC[C@]23c4c5ccc(O)c4O[C@@H]2/C(=N/N=C2\CC[C@@]4(O)C6Cc7ccc(O)c8c7[C@@]4(CCN6CC=C)[C@@H]2O8)CC[C@@]3(O)C1C5	8%	17%[57.1 µM]	?	20µM*	/	/
CC1=CC2OC3CC4OC(=O)C=CC=CC(C(C)O)OCC(O)C(C)CC(=O)OCC2(CC1O)C4(C)C31CO1 (stereo unspecified)	/	1%	-17%	45µM*	/	/
CCOC(=O)Nc1ccc(NCc2ccc(F)cc2)nc1N	50µM*!	28%[57.1 µM]	8.4µM*	11µM*	/	?
CC1=CC2OC3CC4OC(=O)C=CC=CC(=O)OCCC(C)C(O)C(=O)OCC2(CC1O)C4(C)C31CO1 (stereo unspecified)	/	2%[11.4 µM]	-11%	6%[11.4 µM]	/	/

High-throughput results: PubChem BioAssay, National Center for Advancing Translational Sciences (NCATS)
